G9a block = G9a (human) methyltransferase inhibition; Q96KQ7; G9a H3K9 monomethylation, AlphaScreen, 2 h; Potency, µM (top dose mostly 102 µM), for the others: at the top dose activity, negative = inhibition, usual class: inhibitors; actives 8.8% (n = 350,000); note: % is set by controls: 0 for no effect and ±100 for the full control effect; nearly all actives have a fitted effect of over 75% in size
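Using a bead-based AlphaScreen, monomethylated H3K9 product from 2 h room-temperature reactions (G9a 20 nM, peptide 500 nM, SAM 20 uM) was detected with 0.5 ug/mL rabbit anti-H3K9me1 antibody.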
JMJD2A Tudor inh = inhibitors of human JMJD2A Tudor domain; O75164; AlphaScreen JMJD2A-Tudor / H3K4me3 peptide binding; Potency, µM (top dose mostly 114 µM), without a hit: at the top dose activity change, negative = inhibition, usual class: inhibitors; actives 4.4% (n = 390,000); AID 504339; note: % is set by controls: 0 for no effect and ±100 for the full control effect; nearly all actives have a fitted effect of over 50% in size
Target sequence (O75164 whole entry, looked up, the tested form may be a part): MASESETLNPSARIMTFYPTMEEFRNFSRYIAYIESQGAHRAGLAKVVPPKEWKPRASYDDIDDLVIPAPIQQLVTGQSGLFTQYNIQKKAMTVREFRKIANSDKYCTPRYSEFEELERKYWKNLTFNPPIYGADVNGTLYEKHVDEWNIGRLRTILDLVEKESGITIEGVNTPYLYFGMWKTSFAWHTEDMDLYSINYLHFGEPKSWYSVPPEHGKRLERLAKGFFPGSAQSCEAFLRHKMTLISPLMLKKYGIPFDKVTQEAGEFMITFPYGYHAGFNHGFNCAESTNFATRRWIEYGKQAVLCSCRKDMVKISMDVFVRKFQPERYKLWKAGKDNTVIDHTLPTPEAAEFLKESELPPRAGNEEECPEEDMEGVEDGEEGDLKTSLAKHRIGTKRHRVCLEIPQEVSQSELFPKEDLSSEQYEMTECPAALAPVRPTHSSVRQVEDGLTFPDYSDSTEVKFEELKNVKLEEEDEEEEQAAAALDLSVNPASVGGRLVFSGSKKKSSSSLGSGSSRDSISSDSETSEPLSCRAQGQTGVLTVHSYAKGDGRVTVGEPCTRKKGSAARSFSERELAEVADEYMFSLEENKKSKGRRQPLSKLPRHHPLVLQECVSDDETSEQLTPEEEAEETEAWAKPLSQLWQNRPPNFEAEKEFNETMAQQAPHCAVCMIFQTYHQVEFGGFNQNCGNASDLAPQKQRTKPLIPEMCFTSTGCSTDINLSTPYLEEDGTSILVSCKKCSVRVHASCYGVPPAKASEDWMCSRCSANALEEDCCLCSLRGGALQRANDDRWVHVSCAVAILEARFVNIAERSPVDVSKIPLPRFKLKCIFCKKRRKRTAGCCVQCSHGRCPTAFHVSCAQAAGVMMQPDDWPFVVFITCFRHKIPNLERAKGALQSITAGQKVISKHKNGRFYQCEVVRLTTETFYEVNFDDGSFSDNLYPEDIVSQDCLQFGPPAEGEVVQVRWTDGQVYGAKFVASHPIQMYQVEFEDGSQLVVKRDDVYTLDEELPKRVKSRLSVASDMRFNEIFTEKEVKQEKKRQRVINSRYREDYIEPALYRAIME
Sfp PPTase inh = inhibitors of Bacillus subtilis Sfp phosphopantetheinyl transferase. actives 3.5% (n = 310,000). Biochemical Sfp PPTase activity, qHTS. AID 1490. Potency, µM, inactives show largest response in the series, negative = inhibition, usual class: inhibitors;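 note: the enzyme is Sfp with the accession as filed and its product quenches rhodamine fluorescence; 0% = enzyme reaction without inhibitor and -100% = no enzyme wells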
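Fluorescence-quenching assay with 15 nM Sfp, 5 uM rhodamine-CoA and 12.5 uM BHQ-2-labelled ybbR peptide in pH 7.6 Hepes/MgCl2 buffer. Enzyme was pre-incubated with compound for 15 min at room temperature. Rate was taken from the 30-min fluorescence change (525/598 nm).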
HP1b chromo inh = HP1-beta chromodomain-methylated histone interaction inhibition | P83916 | actives 0.56% (n = 390,000) | AID 540317 | AlphaScreen HP1-beta / biotin-H3K9me3 peptide binding | Potency, µM (titrated, usually from 114 µM), inactives show at the top dose activity change, negative = inhibition, most hits filed as inhibitors; note: nearly all actives have a fitted effect of over 70% in size
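Compound inhibition of the preformed complex between 50 nM HP1-beta and 50 nM biotinylated H3K9me3 peptide was read by AlphaScreen. Buffer was PBS pH 7.4 with 0.01% Tween-20. Incubations ran 30 min at room temperature, with 10 ug/mL donor/acceptor beads.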
BAZ2B block = BAZ2B (human) inhibition | Q9UIF8 | AlphaScreen BAZ2B-H3K14Ac peptide displacement | Potency, µM (doses to about 114 µM), for inactives: at the highest dose activity change, negative = inhibition, usual class: inhibitors | actives 4.4% (n = 360,000) | AID 504333; note: % is set by controls: 0 for no effect and ±100 for the full control effect; nearly all actives have a fitted effect of over 60% in size
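In this displacement format the biotinylated H3(5-23) peptide acetylated at Lys14 serves as ligand at 50 nM, with BAZ2B at 50 nM in PBS pH 7.4 containing 0.01% Tween-20. Donor and acceptor beads are 10 ug/mL final.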
ALOX12 inh = ALOX12 (human) lipoxygenase inhibition; P18054; purified 12hLO, xylenol orange hydroperoxide absorbance; Potency, µM (series often up to 108 µM), for inactives: at the top dose activity change, negative = inhibition, most hits filed as inhibitors; actives 1.1% (n = 580,000); AID 1671190; note: % is set by controls: 0 for no effect and ±100 for the full control effect
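Purified human 12hLO at 150 nM in 25 mM Hepes, 0.01% Triton X-100, pH 7.0, preincubated 15 min at room temperature with compound. Reaction started with 40 uM arachidonic acid, 30 min at room temperature. Hydroperoxide measured by Fe-xylenol orange, 573/405 nm absorbance ratio.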
Active calls of the source: *; ? = inconclusive; · = no result shown; ! = not active in a repeat; [ ] = another dose, or the depositor's remark. Shown are actives, neighbours in structure and some others; about 8.7% of the full set was active somewhere. Calls come from the whole dose curve; as a rule, active = well fitted curve in the direction sought with a large enough effect; inconclusive = small, poorly fitted or top-dose-only effect, or another doubt; inactive = no such curve, though single readings can be large; an effect the other way counts as inactive or inconclusive. Potency is the fitted concentration of half-maximal effect.

SMILES	G9a block	JMJD2A Tudor inh	Sfp PPTase inh	HP1b chromo inh	BAZ2B block	ALOX12 inh
CC1(C)CC(=O)C2=C(C1)OC(N)=C(C#N)C2c1ccc(-c2ccc(Br)cc2)o1 (stereo not drawn)	·	·	·	·	·	20µM*
COc1cccc(-n2c(-c3ccccc3)c[nH]c2=S)c1	1.4µM*	?	45µM*	?	?	?
CCOc1ccccc1-n1nnc2c(=O)n(Cc3nc(-c4ccc(OC)cc4OC)no3)cnc21	·	·	·	·	·	-29%
CCOc1cc(CNc2ccc(O)cc2)ccc1OCc1ccc(Cl)cc1Cl	?	79µM*	?	-38%	?	·
Cc1ccc2nc(SCC(=O)N(CC(C)C)c3c(N)n(CC(C)C)c(=O)[nH]c3=O)[nH]c2c1	?	-2%	-2%	44%	0%	?
CC(C)C(=O)Nc1cccc(NC(=S)NC(=O)c2ccc(Cl)cc2)c1	-49%[59 µM]	-22%	-14%	6%	-28%	-23%
COC(=O)c1ccc(/C=C/C(=O)NCCC(c2ccccc2)c2ccccc2)cc1	·	·	·	·	·	1%
CC1=C(C(=O)Nc2ccc(C(=O)NCc3ccc(OC(C)C)cc3)c(Cl)c2)SCCO1	·	·	·	·	·	-23%
CC(C)CCNCC(=O)NC(c1ccccc1)c1ccccc1	5.6µM*	32µM*	-4%	13%	56µM*	-8%
Cc1ccc(C)c(NC(=O)C2=Cc3sc4c(c3CS2)CCCC4)c1	·	·	·	·	·	18µM*
Fc1ccc(-c2noc(CCc3nc4ccccc4[nH]3)n2)cc1	·	·	·	·	·	7%
C[C@H](NC(=O)[C@@H]1Cc2ccccc2CN1)C(=O)NC[C@H]1CC[C@H](C(=O)O)CC1	15%	-18%	-3%	33%	-13%	?
NC(=O)c1c(N)sc2c1CCCCC2	8.9µM*	?	22µM*	18µM*	5%	-7%
CCOc1cc(C=O)ccc1OCC(=O)N1CCCC1	0%	-11%	13%	47%	12%	18%
COc1ccc(N2CCN(C(=O)CCCCCn3c(=O)[nH]c4ccsc4c3=O)CC2)cc1	40µM*	-25%	10%	-16%	-21%	5%
CC1CCCC(C)N1C(=C(Cl)Cl)C(=C1SCCS1)[N+](=O)[O-] (stereo not drawn)	35µM*	-19%[11.4 µM]	0%	?	18µM*	-3%
CCCC(=O)NC(=S)Nc1ccc(N2CCN(C(=O)c3cccs3)CC2)cc1	40µM*	-27%	11%	4%	?	-26%
COc1ccc(C(=O)NC(=S)N2CCOCC2)cc1OC	50µM*	-16%	?	9%	-30%	-6%
COc1ccc(C(c2nnnn2CC2CCCO2)N2CCN(c3ccc(F)cc3)CC2)cc1 (stereo not drawn)	-48%[12.7 µM]	-3%[11.4 µM]	-22%	40%	56µM*	?
Cc1nc2cc(F)ccc2cc1C(=O)N1CCN(c2ccccc2F)CC1	·	·	·	·	·	-3%
CC(C)c1nnc(NC(=O)c2nc(S(=O)(=O)Cc3ccccc3)ncc2Cl)s1	8.9µM*	-25%	-7%	4%[57 µM]	50µM*!	?
CC(C)Cc1nc(C#N)c(NCC(c2cccs2)N2CCOCC2)o1 (stereo not drawn)	·	·	·	·	·	-37%
CCOC(=O)c1cc(=O)c2ccc(OCC(=O)Nc3ccccc3)cc2o1	17%	-12%	-9%	13%	-17%	319%
Cc1[nH]n(-c2ccccc2)c(=O)c1N=Nc1ccccc1O	?	?	0%	-39%	?	-7%
COC(=O)c1[nH]c2ccc(C)cc2c1NC(=O)Nc1ccccc1OC	40µM*	-6%	?	13%	3%	-9%
SMILES	G9a block	JMJD2A Tudor inh	Sfp PPTase inh	HP1b chromo inh	BAZ2B block	ALOX12 inh
N#CC1=C(N)N=C(SCc2cccc3ccccc23)C(C(N)=O)C12CCCCC2 (stereo not drawn)	45µM*	56µM*	0%	-34%	?	-6%
O=C(CSc1c2c(nc3cc(Cl)ccc13)CCCC2)NCc1cccs1	·	·	·	·	·	-27%
Cc1ccc(-n2nnnc2SCC(=O)N2CCN(CC(=O)N3CCCC3)CC2)cc1	·	·	·	·	·	9%
O=C(C=Cc1ccco1)N1CCOCC1	·	-10%	·	9%[57 µM]	·	-3%
O=C(c1cc(-c2ccco2)on1)N1CCCc2ccccc21	13µM*	56µM*	-5%	-8%	?	?
CCOc1ccccc1Oc1coc2cc(OS(C)(=O)=O)ccc2c1=O	·	·	·	·	·	5%
CCc1sc(C(C2C(=O)CC(C)(C)CC2=O)C2C(=O)CC(C)(C)CC2=O)cc1[N+](=O)[O-]	·	-12%	11µM*	35%	?	?
Cc1sc2ccc3sccc3c2[n+]1C	3.5µM*	20µM*	2.8µM*	4%	?	11µM*
CC(C)CCN1CCCN(CCN(C)C)c2ccccc21	·	·	·	·	·	13%
CCOC(=O)C1CCCN(S(=O)(=O)c2ccc3c4c2CC(=O)N4CC(C)S3)C1 (stereo not drawn)	45µM*	-15%	0%	37%	-28%	2%
Oc1c(Br)cc(Br)c(/C=N/n2c(-c3ccccc3)n[nH]c2=S)c1Br	·	7.9µM*	?	?	50µM*	18µM*
CC/C=C\CCOC(C)=O	·	·	·	·	·	8%[176 µM]
CS(=O)(=O)Nc1ccc(C(=O)NCCSCc2ccco2)cc1	-26%[59 µM]	-14%	-11%	19%	5%	355%
CN(C(=S)Nc1ccc(Oc2ccccc2)cc1)c1ccc(O)cc1	1.3µM*	56µM*	7.9µM*	18µM*	?	?
O=C(/C=C/c1c(F)cccc1Cl)N1CCc2ccccc2C1	-8%[0.501 µM]	31%	4%	50%	20%	5.6µM*
CCOc1ccc2c(c1)SCC(=O)N2	·	·	·	·	·	-4%
O=c1c(-c2ccccc2)coc2cc(O)cc(O)c12	-48%[2.33 µM]	·	-104%	·	·	?
CCOC(=O)C1CCN(C(=O)CCS(=O)(=O)Cc2ccccc2)CC1	50µM*	-9%	17%	13%	0%	-7%
CCOC(=O)c1ccc(NC(=S)NNC(=O)COC)cc1	?	-5%	-8%	13%	44%	21%
Cc1nnc(SCC(=O)Nc2ccc3c(c2)OCCO3)n1N	?	-15%	17%	15%	3%	0%

Screens deposited in PubChem BioAssay by National Center for Advancing Translational Sciences (NCATS).
